According to PubChem BioAssay (NCATS):
Inconclusive results are not listed. Activity calls are given as the source filed them. Unless noted, calls follow the shape of the dose curve; as a rule, active = well fitted curve in the direction sought with a large enough effect; inconclusive = small, poorly fitted or top-dose-only effect, or another doubt; inactive = no such curve, though single readings can be large; an effect the other way counts as inactive or inconclusive.

Legend:
[1] = qHTS for Inhibitors of Plasmodium falciparum (DD2) proliferation (AID 504314);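 also: parasite DNA measured by SYBR Green fluorescence after red cell lysis; plate controls were DMSO vehicle for no effect and artemisinin wells for full effect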
Outline: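 Infected RBCs, 0.3% parasitemia, 2.5% Hct; compound 72 h, 37C/5% CO2; lyse + SYBR Green I, RT overnight, dark; read ex485/em535; normalize to DMSO and artemisinin 0.29 uM.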

[2] = qHTS for Inhibitors of Plasmodium falciparum (GB4) proliferation (AID 504315);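 also: 0% = DMSO vehicle and -100% = 0.29 µM artemisinin control; nearly all actives have a fitted effect of over 50% in size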
Outline: (§1)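 Erythrocytes infected with P. falciparum line (0.3% parasitemia, 2.5% hematocrit final) incubated with compounds 72 h at 37 °C, 5% CO2; SYBR Green lysis buffer added, fluorescence read next day. Normalized to 0.29 uM artemisinin and DMSO.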

[3] = qHTS for Inhibitors of Plasmodium falciparum (7G8) proliferation (AID 504316);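 also: series mostly up to about 6.7 µM; 0% = DMSO vehicle and -100% = 0.29 µM artemisinin full kill; nearly all actives have a fitted effect of over 65% in size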
Outline: as §1

[4] = qHTS for Inhibitors of Plasmodium falciparum (HB3) proliferation (AID 504318);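 also: 0% = DMSO vehicle and -100% = artemisinin control; nearly all actives have a fitted effect of over 60% in size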
Outline: as §1

[5] = qHTS for Inhibitors of Plasmodium falciparum (CP250) proliferation (AID 504320);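 also: plate controls were DMSO vehicle for no effect and 0.29 µM artemisinin control for full effect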
Outline: as §1

[6] = biological target: Atrial natriuretic peptide receptor 1 (Homo sapiens) (UniProt P16066); test: Natriuretic polypeptide receptor (hNpr1) antagonism - Pilot CMLD screen (AID 1347052; calls by dose curve;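 also: HEK293 cells with hNpr1 stimulated by hNppA peptide at 0.1 nM; cGMP level read as GloSensor luciferase luminescence after agonist stimulation; series mostly up to about 9.2 µM; % is scaled to controls: 0 for no effect and ±100 for the full control effect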)
Sequence of Atrial natriuretic peptide receptor 1 (Homo sapiens) (P16066 whole entry, looked up): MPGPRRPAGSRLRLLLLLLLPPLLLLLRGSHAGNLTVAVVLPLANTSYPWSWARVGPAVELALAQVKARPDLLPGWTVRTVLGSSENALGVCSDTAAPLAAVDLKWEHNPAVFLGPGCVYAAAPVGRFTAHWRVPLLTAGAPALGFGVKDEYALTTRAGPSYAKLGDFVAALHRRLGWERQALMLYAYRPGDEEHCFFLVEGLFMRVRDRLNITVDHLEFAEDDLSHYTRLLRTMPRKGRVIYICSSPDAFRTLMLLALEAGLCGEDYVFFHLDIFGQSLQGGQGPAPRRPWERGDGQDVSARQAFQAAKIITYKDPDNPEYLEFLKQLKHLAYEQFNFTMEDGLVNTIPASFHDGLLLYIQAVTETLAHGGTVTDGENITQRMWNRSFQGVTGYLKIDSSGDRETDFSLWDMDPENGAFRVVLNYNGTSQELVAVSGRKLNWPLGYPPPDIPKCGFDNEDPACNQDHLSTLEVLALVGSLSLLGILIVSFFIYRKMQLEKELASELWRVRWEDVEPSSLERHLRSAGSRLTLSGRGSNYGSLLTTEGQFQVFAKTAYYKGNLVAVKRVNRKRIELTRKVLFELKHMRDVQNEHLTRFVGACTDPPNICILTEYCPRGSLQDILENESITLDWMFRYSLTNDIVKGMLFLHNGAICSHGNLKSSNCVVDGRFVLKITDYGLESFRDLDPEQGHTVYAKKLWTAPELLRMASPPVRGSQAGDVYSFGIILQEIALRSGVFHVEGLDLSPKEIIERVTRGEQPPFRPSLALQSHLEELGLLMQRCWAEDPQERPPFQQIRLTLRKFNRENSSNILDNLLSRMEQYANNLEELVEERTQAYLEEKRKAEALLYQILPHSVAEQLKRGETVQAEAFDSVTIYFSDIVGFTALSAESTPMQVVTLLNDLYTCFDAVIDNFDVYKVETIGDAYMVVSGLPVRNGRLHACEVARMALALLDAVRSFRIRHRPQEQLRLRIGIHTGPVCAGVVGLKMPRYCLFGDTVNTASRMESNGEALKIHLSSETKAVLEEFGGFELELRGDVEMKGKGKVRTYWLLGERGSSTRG

COCC=CC1=CC2=CC(=O)C(C)(OC(=O)c3cnc4ccccc4n3)C(=O)C2=CN1CCCCO (centres undefined)
inactive: Potency [1] | Potency [2] | Potency [3] | Potency [4] | Potency [5] | Potency [6]

C=CCN1c2ccccc2[C@]23CCC(=O)N(CCOC)C2=NC(C(=O)OC)=C(C(=O)OC)[C@H]13
inactive: Potency [1] | Potency [2] | Potency [3] | Potency [4] | Potency [5] | Potency [6]

Cc1cc2c(nc1C)CCCN2CC(O)CN1CCCc2nc(-c3ccc(Br)cc3)ccc21 (centres undefined)
inactive: Potency [1] | Potency [2] | Potency [3] | Potency [4] | Potency [5] | Potency [6]

CCCCCCCC=CC1=CC2(C)CC1(C)C(CCCCCCC)CC2=O (centres undefined)
inactive: Potency [1] | Potency [2] | Potency [3] | Potency [4] | Potency [5] | Potency [6]

C=CCOC(=O)N[C@H](c1cccc(OC)c1)[C@H](C)C=CCC(=O)OC
inactive: Potency [1] | Potency [2] | Potency [3] | Potency [4] | Potency [5] | Potency [6]

C=CCOC(=O)N[C@H](c1ccccc1)[C@H](C)C=CCC(=O)OC
inactive: Potency [1] | Potency [2] | Potency [3] | Potency [4] | Potency [5] | Potency [6]

COC(=O)C1=C(C(=O)OC)[C@@H]2N(C)c3ccccc3[C@@]23C[C@@H](C(=O)OC)N(C(=O)NC(C)(C)C)C3=N1
inactive: Potency [1] | Potency [2] | Potency [3] | Potency [4] | Potency [5] | Potency [6]

CCN1C(=O)[C@@H]2[C@H]3[C@H](O)[C@H](O)CC(=NO[C@H](C)c4cn([C@H](CO)Cc5ccccc5)nn4)[C@@H]3CC[C@H]2C1=O
inactive: Potency [1] | Potency [2] | Potency [3] | Potency [4] | Potency [5] | Potency [6]

C=CCOC(=O)C(C(C)=O)[C@@H](NC(=O)OC)c1ccc(F)cc1 (some centres undefined)
inactive: Potency [1] | Potency [2] | Potency [3] | Potency [4] | Potency [5] | Potency [6]

O=C(C=NO)NCCCCNC(=O)C=NO
inactive: Potency [1] | Potency [2] | Potency [3] | Potency [4] | Potency [5] | Potency [6]

CCCC=CC1C(=O)[C@@H]2O[C@H]2C2(OCC(CC)(CC)CO2)C1CO (some centres undefined)
inactive: Potency [1] | Potency [2] | Potency [3] | Potency [4] | Potency [5] | Potency [6]

COC(=O)C(C(C)=O)[C@@H](NC(=O)NCc1ccccc1)c1ccccc1 (some centres undefined)
inactive: Potency [1] | Potency [2] | Potency [3] | Potency [4] | Potency [5] | Potency [6]

CC(C)CON=C1C[C@@H](O)[C@@H](O)[C@@H]2[C@H]3C(=O)N(C[C@@H]4CCCO4)C(=O)[C@@H]3CC[C@@H]12
inactive: Potency [1] | Potency [2] | Potency [3] | Potency [4] | Potency [5] | Potency [6]

CCCCC1=CC2=C(c3ccco3)C(=O)C(C)(OC(=O)c3ccc(OC)cc3)C(=O)C2=CN1Cc1ccco1 (centres undefined)
inactive: Potency [1] | Potency [2] | Potency [3] | Potency [4] | Potency [5] | Potency [6]

Cc1cc(F)ccc1O[C@H]1C=C[C@@H](c2ccc3c(c2)OCO3)O[C@H]1CO
inactive: Potency [1] | Potency [2] | Potency [3] | Potency [4] | Potency [5] | Potency [6]

CC1=CC[C@@H](C)O[C@@]2(C1)C(=O)N(Cc1ccc(Br)cc1)c1ccccc12
inactive: Potency [1] | Potency [2] | Potency [3] | Potency [4] | Potency [5] | Potency [6]

COC1=C[C@H](C(=O)NCc2ccc(OC)cc2)C(C)C(c2ccccc2)CC1=O (some centres undefined)
inactive: Potency [1] | Potency [2] | Potency [3] | Potency [4] | Potency [5] | Potency [6]

COC[C@H]1O[C@]2(c3ccccc3)CO[C@@H]1[C@@H](C=Cc1ccccc1)C2
inactive: Potency [1] | Potency [2] | Potency [3] | Potency [4] | Potency [5] | Potency [6]

CCCCC1=CC2=C(c3ccco3)C(=O)C(C)(OC(=O)c3ccc(OC)cc3)C(=O)C2=CN1c1ccc(OC)cc1 (centres undefined)
inactive: activity, negative = inhibition [1] -0.773% [at 1.12 µM] | Potency [2] | Potency [3] | Potency [4] | Potency [5] | Potency [6]

c1ccc(-c2nc(-c3ccccc3)c(NC3CCCCC3)o2)cc1
inactive: Potency [1] | Potency [2] | Potency [3] | Potency [4] | Potency [5] | Potency [6]

CC#CCN1C(=O)NC(c2ccccc2)C(C(=O)OCC)=C1c1ccccc1 (centres undefined)
inactive: Potency [1] | Potency [2] | Potency [3] | Potency [4] | Potency [5] | Potency [6]

COC(=O)C1=C2C=CCCN2C(=O)NC1c1ccccc1 (centres undefined)
inactive: Potency [1] | Potency [2] | Potency [3] | Potency [4] | Potency [5] | Potency [6]

C=C(C)C(=O)OC[C@@H]1CN2[C@H](c3ccc(Br)cc3)[C@H](C)CC[C@H]2C(=O)O1
inactive: Potency [1] | Potency [2] | Potency [3] | Potency [4] | Potency [5] | Potency [6]

COCCN1C(=O)C2=C(C1=O)C1N(C)c3ccccc3[C@@]13C[C@@H](CO)N(C(C)=O)C3=N2 (some centres undefined)
inactive: Potency [1] | Potency [2] | Potency [3] | Potency [4] | Potency [5] | Potency [6]

COC(=O)C1=C(C(=O)OC)[C@@H]2N(C)c3ccc(OC)cc3[C@@]23C[C@@H](C(=O)OC)N(C(=O)c2cccs2)C3=N1
inactive: Potency [1] | Potency [2] | Potency [3] | Potency [4] | Potency [5] | Potency [6]

CCCCC1=CC2=C(c3ccco3)C(=O)C(C)(OC(=O)c3ccc(OC)cc3)C(=O)C2=CN1CCN1CCOCC1 (centres undefined)
inactive: Potency [1] | Potency [2] | Potency [3] | Potency [4] | Potency [5] | Potency [6]

CCN1C(=NCCc2cccnc2)NC(c2ccccc2)C(C(=O)OC)=C1C (centres undefined)
inactive: Potency [1] | Potency [2] | Potency [3] | Potency [4] | Potency [5] | Potency [6]

CC(=O)OC[C@H]1O[C@H](CC=NO[C@H](C)c2cn([C@@H]3COC[C@@H]3O)nn2)C=C[C@@H]1OC(C)=O
inactive: Potency [1] | Potency [2] | Potency [3] | Potency [4] | Potency [5] | Potency [6]

O=C1CCCC1C(O)c1ccc2ccccc2c1 (centres undefined)
inactive: Potency [1] | Potency [2] | Potency [3] | Potency [4] | Potency [5] | Potency [6]

N#CCCn1cnc2c1NC=NC2Cl (centres undefined)
inactive: Potency [1] | Potency [2] | Potency [3] | Potency [4] | Potency [5] | Potency [6]

COC(=O)CCCC1=CC2=CC(=O)C(C)(OC(=O)c3cccs3)C(=O)C2=CN1C1CCCCC1 (centres undefined)
inactive: Potency [1] | Potency [2] | Potency [3] | Potency [4] | Potency [5] | Potency [6]

CO[C@@H]1c2cc(F)ccc2C(=CCCOC(=O)CC=Cc2ccccc2)[C@H]1C
inactive: Potency [1] | Potency [2] | Potency [3] | Potency [4] | Potency [5] | Potency [6]

C[C@@H]1CC[C@H]2C(=O)N(Cc3cccc([N+](=O)[O-])c3)C[C@@H](O)CN2[C@@H]1c1cccc(Br)c1
inactive: Potency [1] | Potency [2] | Potency [3] | Potency [4] | Potency [5] | Potency [6]

CCN1C(=O)N(C)C(c2ccccc2)C(C(=O)OC)=C1C (centres undefined)
inactive: Potency [1] | Potency [2] | Potency [3] | Potency [4] | Potency [5] | Potency [6]

C=C(C)C(=O)C=CCCCC=CC(=O)OCC
inactive: Potency [1] | Potency [2] | Potency [3] | Potency [4] | Potency [5] | Potency [6]

COCCN1C(=O)N[C@@H](CCc2ccccc2)[C@H](C(=O)OC)[C@H]1C
inactive: Potency [1] | Potency [2] | Potency [3] | Potency [4] | Potency [5] | Potency [6]

COC(=O)CCC(=O)OC1(C)C(=O)C2=COC(c3ccc(OC)cc3)=CC2=C(Br)C1=O (centres undefined)
inactive: Potency [1] | Potency [2] | Potency [3] | Potency [4] | Potency [5] | Potency [6]

C=C[C@H](C)[C@](C)(O)c1ccccc1
inactive: Potency [1] | Potency [2] | Potency [3] | Potency [4] | Potency [5] | Potency [6]

COc1ccc(-c2nc(-c3ccccc3)oc2Nc2c(C)cccc2C)cc1
inactive: Potency [1] | Potency [2] | Potency [3] | Potency [4] | Potency [5] | Potency [6]

C=CCCCN1C=C(C(=O)OCC)C(c2ccccc2)NC1=O (centres undefined)
inactive: Potency [1] | Potency [2] | Potency [3] | Potency [4] | Potency [5] | Potency [6]

CC1(OC(=O)C2CCCC2)C(=O)C=C2C=C3CCCN3C=C2C1=O (centres undefined)
inactive: activity, negative = inhibition [1] 0.418% [at 1.12 µM] | Potency [2] | Potency [3] | Potency [4] | Potency [5] | Potency [6]

C#CCNC(=O)[C@H]1C=C(OC)C(=O)C[C@H](c2ccccc2)[C@H]1C
inactive: Potency [1] | Potency [2] | Potency [3] | Potency [4] | Potency [5] | Potency [6]

COC(=O)N[C@@H](CCc1ccccc1)[C@]1(C(=O)OC)CCCC1=O
inactive: Potency [1] | Potency [2] | Potency [3] | Potency [4] | Potency [5] | Potency [6]

C=CCOC(=O)N[C@H](C(C(=O)OC)=C(C)NCc1ccccc1)c1ccc(Br)cc1
inactive: Potency [1] | Potency [2] | Potency [3] | Potency [4] | Potency [5] | Potency [6]

CC(=O)OC[C@H]1O[C@H](CC=NOC[C@@H](C)[C@H](OCc2ccccc2)C(C)C)C=C[C@@H]1OC(C)=O
inactive: Potency [1] | Potency [2] | Potency [3] | Potency [4] | Potency [5] | Potency [6]

O=C1[C@@H]2[C@H]3[C@H](O)[C@H](O)CC(=NOC[C@@H](O)COCc4ccco4)[C@H]3CC[C@H]2C(=O)N1c1ccc(F)cc1F
inactive: Potency [1] | Potency [2] | Potency [3] | Potency [4] | Potency [5] | Potency [6]

CCCCC1=CC2=C(c3ccco3)C(=O)C(C)(OC(=O)c3ccc(OC)cc3)C(=O)C2=CN1CCCOC(C)C (centres undefined)
inactive: Potency [1] | Potency [2] | Potency [3] | Potency [4] | Potency [5] | Potency [6]

COC(=O)C1=C(C)N(Cc2ccccc2)C(=O)NC1c1ccccc1 (centres undefined)
inactive: Potency [1] | Potency [2] | Potency [3] | Potency [4] | Potency [5] | Potency [6]

CCOC(=O)C(C)=NNC(C)=O
inactive: Potency [1] | Potency [2] | Potency [3] | Potency [4] | Potency [5] | Potency [6]
